“And” between values parts separate entries of the source, which are not always exact repeats. Equal values may be shown once. Values without a mark were called inactive. The source made the active and inactive calls.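 How the source made its calls, unless noted: active means binding below the plate cutoff, the plate median minus 3 SD, with a reading above zero; inconclusive means below the plate cutoff but reading exactly zero; inactive means the rest.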
Experiments:
[1] = yeast AGP1-GFP fluorescence change, single-dose – cell-based, flow cytometry, S. cerevisiae, cherry picks, confirmation (AID 2273;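 active means GFP response above 150% of the DMSO level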;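 further: median GFP channel fluorescence over the whole cell population gate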); conditions: S. cerevisiae AGP1-GFP strain, 3 h, at 10 µM
[2] = target: Integrin beta-1 (Homo sapiens) + Integrin alpha-4 (Homo sapiens) (UniProt P13612+P05556); assay: alpha4beta1 integrin LIBS antibody binding reduction – U937 cells, HUTS-21 mAb, flow cytometry, validation set, VLA-4 allosteric modulator project, pilot screen (AID 2674;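 active means inhibition above 50%, about 3 SD of the validation set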;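 further: antibody binding induced by the VLA-4 ligand LDV present at three times its Kd; 0% = LDV ligand with antibody and no compound and 100% = antibody without LDV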); conditions: HUTS-21 LIBS mAb binding, at 6.7 µM, hits give high values, binding induced by LDV ligand
Sequence of Integrin beta-1 (Homo sapiens) + Integrin alpha-4 (Homo sapiens) (P05556 whole entry, looked up): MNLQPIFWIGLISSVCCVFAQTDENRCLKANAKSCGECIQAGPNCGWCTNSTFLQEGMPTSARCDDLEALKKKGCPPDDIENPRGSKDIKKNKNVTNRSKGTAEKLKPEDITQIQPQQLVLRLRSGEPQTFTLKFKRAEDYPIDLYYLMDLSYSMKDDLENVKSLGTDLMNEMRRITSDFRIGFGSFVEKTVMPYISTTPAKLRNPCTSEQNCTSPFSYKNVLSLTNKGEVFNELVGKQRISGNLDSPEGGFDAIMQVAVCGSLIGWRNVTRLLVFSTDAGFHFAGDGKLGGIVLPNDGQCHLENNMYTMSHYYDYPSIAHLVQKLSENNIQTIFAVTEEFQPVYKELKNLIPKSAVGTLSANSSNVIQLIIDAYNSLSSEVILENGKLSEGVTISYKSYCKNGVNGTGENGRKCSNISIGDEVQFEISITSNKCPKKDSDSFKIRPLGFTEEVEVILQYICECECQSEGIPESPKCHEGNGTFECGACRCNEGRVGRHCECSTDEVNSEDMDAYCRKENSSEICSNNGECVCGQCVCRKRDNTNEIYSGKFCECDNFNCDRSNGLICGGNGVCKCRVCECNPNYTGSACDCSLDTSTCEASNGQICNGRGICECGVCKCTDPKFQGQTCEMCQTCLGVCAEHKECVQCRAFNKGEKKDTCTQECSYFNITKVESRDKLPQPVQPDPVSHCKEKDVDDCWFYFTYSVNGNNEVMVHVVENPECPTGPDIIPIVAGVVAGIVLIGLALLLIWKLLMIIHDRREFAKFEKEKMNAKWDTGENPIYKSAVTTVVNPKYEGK
Sequence of Integrin beta-1 (Homo sapiens) + Integrin alpha-4 (Homo sapiens) (P13612 whole entry, looked up): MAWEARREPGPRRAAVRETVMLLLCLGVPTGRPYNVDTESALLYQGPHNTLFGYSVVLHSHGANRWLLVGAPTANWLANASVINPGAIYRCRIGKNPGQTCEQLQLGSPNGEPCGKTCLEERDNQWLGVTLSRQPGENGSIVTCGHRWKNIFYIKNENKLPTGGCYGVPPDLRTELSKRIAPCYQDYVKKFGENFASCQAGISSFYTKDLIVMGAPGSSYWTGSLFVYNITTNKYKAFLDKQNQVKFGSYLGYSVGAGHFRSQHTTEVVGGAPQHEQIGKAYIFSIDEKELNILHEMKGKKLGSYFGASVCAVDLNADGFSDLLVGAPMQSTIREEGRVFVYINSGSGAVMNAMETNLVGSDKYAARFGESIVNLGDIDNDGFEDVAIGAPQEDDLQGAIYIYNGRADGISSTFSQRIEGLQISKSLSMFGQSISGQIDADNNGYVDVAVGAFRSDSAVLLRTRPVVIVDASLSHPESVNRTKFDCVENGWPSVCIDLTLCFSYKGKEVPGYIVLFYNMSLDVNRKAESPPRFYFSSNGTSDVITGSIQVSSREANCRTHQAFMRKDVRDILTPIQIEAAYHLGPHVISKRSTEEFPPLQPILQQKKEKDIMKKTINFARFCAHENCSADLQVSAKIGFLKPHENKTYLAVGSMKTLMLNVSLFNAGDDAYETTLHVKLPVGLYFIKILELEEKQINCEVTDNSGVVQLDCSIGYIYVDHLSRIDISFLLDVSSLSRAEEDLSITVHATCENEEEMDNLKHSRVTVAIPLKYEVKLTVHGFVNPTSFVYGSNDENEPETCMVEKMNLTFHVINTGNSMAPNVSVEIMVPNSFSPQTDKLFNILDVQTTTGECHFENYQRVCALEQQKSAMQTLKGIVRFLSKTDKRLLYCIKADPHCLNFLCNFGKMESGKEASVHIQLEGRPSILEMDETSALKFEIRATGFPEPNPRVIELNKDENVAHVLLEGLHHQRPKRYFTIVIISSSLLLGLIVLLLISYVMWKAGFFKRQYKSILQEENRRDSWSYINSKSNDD

[3] = calorie-restriction mimetic ROS inhibitors, yeast – validation compound set, pilot screen (AID 2706;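 active means superoxide response below 65% of plate, a cut near 3 SD across the whole screen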;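 further: yeast exposed to compound for one week at 30 degrees C before staining; 100% = mean of all compound wells on the same plate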); conditions: S. cerevisiae aging, superoxide DHE fluorescence; at 10 µM; hits give low values
[4] = target: Beta-adrenergic receptor kinase 1 (Homo sapiens) (UniProt P25098); assay: GRK2 binders displacing RNA aptamer, biochemical, validation, human GRK2, bead flow cytometry (AID 488806;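 active means aptamer binding inhibition above 30%, about 3 SD of noise from non-fluorescent compounds; inactive means inhibition at or below 30%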); conditions: bead-bound GRK2, FAM-aptamer displacement, at 10 µM, hits give high values
Sequence of Beta-adrenergic receptor kinase 1 (Homo sapiens) (P25098 whole entry, looked up): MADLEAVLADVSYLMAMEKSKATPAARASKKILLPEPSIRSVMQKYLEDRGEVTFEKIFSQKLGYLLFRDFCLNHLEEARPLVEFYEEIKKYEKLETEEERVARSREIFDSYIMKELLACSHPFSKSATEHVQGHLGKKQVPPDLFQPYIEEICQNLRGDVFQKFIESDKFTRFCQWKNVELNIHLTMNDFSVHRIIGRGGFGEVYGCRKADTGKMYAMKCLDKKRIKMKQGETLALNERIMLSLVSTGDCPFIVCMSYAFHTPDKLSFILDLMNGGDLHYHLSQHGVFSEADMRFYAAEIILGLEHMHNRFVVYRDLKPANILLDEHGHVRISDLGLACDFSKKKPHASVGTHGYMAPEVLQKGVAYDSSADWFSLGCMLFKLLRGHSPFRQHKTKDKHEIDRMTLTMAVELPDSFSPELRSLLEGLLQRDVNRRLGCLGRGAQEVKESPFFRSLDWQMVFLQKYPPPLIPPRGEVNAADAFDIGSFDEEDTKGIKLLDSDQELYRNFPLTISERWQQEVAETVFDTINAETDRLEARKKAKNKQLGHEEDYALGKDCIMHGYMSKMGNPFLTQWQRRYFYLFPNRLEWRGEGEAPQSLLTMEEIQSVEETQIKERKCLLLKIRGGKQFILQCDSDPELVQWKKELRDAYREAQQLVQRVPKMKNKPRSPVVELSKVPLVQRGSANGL

[5] = target: Beta-2 adrenergic receptor (Homo sapiens) (UniProt P07550); assay: agonist-induced loss of surface beta2AR – cell-based, FAP fluorogen, flow cytometry, validation set, pilot screen (AID 504459;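 active means percent response above 42, roughly 3 SD of non-fluorescent test compounds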;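 further: agonist-driven loss of surface beta2AR via internalization measured by FAP dye flow cytometry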); conditions: Am2.2-beta2AR cells, at 10 µM, hits give high values
Sequence of Beta-2 adrenergic receptor (Homo sapiens) (P07550 whole entry, looked up): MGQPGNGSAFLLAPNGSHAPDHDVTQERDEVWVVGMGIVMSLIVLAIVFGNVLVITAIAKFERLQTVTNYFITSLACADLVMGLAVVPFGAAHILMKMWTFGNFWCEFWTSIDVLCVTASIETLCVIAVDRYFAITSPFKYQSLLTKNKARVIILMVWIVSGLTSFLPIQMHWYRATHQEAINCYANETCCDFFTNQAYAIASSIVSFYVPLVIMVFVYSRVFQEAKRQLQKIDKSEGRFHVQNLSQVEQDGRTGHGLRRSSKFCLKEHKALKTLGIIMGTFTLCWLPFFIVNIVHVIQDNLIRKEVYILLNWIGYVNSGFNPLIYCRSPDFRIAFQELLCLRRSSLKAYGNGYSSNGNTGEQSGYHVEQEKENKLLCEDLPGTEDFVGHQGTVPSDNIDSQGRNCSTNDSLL

[6] = target: AP-2 complex subunit beta (Homo sapiens) (UniProt P63010); assay: beta-arrestin/AP2 interaction blockers – biochemical, validation set, GST-AP2 beads, flow cytometry, pilot screen (AID 504541;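 active means inhibition above 54%, about 3 SD of non-fluorescent compounds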;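 further: AP2 carries R879A mutation and is captured from E. coli lysate; bead-bound FITC arrestin peptide fluorescence measuring arrestin peptide binding to AP2; 0% = DMSO wells and 100% = excess unlabeled arrestin peptide control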); conditions: FITC arrestin peptide, at 10 µM, hits give high values, AP2 beta2 appendage fragment, R879A mutant
Sequence of AP-2 complex subunit beta (Homo sapiens) (P63010 whole entry, looked up, the tested form may be a part, one chain of several): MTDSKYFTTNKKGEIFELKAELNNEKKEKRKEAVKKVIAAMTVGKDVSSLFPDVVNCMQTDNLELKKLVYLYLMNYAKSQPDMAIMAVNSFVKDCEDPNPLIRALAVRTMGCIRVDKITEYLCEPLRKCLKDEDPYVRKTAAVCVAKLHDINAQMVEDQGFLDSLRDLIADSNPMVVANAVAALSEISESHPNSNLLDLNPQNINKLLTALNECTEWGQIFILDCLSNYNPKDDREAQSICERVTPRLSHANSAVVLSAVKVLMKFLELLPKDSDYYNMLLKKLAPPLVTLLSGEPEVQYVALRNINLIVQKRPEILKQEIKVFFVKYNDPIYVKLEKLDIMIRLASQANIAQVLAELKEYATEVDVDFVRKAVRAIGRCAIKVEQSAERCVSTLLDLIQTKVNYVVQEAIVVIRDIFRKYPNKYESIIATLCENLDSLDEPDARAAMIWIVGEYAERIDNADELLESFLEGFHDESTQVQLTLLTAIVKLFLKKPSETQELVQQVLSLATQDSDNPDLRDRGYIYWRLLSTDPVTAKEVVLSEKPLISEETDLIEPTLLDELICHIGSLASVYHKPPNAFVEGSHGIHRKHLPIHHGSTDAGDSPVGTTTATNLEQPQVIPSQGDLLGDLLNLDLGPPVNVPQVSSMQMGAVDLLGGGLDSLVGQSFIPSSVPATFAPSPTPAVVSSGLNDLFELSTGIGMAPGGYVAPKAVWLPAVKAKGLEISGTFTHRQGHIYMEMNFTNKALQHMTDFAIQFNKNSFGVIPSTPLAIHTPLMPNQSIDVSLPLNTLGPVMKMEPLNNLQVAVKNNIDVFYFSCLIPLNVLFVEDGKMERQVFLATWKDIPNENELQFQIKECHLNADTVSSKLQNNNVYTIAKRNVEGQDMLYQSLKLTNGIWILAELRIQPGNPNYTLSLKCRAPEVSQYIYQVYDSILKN

[7] = cytosolic pH regulators acting via V-ATPase – S. cerevisiae, pHLuorin, HTS validation (AID 504600; in the data active means response above about 15%;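 further: plate controls were DMSO for no effect and reference compound for full effect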); conditions: V-ATPase proton transport, at 10 µM, hits give high values
[8] = test system: anti-desmoglein-3 scFv antibody binding to human DSG3; assay: blockers of pathogenic pemphigus antibody–desmoglein-3 binding – biochemical, validation compound set, bead-based, flow cytometry, pilot screen (AID 588368); conditions: Protein G beads, DSG3-Fc, scFv-GFP binding, at 10 µM, hits give low values;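 further: signal is the median channel fluorescence of bead-bound GFP antibody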
[9] = Nile Red efflux blockade in pump-expressing yeast – validation compound set, multiplex, phenotypic, pilot screen (AID 588506;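 active means efflux inhibition above 0.42, the validation set average plus 4 SD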;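 further: Nile Red retained in cells so higher fluorescence means more efflux inhibition; 0 = negative control wells and 1 = enniatin B 25 µM full block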); conditions: S. cerevisiae pump-expressing triplex, Nile Red efflux flow cytometry; at 10 µM; hits give high values; the pumps come from Candida albicans
[10] = target: ATP-binding cassette sub-family B member 6 (Homo sapiens) (UniProt Q9NP58); assay: blockers of ABCB6-driven porphyrin uptake – K562-ABCB6 cells, flow cytometry, validation set, pilot screen (AID 588550;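 active means inhibition above the screen-wide mean plus 3 SD, about 51%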;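 further: 0% = DMSO wells and 100% = benzethonium chloride 70 µM positive control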); conditions: K562-ABCB6 porphyrin accumulation, 1 h, at 10 µM, hits give high values
Sequence of ATP-binding cassette sub-family B member 6 (Homo sapiens) (Q9NP58 whole entry, looked up): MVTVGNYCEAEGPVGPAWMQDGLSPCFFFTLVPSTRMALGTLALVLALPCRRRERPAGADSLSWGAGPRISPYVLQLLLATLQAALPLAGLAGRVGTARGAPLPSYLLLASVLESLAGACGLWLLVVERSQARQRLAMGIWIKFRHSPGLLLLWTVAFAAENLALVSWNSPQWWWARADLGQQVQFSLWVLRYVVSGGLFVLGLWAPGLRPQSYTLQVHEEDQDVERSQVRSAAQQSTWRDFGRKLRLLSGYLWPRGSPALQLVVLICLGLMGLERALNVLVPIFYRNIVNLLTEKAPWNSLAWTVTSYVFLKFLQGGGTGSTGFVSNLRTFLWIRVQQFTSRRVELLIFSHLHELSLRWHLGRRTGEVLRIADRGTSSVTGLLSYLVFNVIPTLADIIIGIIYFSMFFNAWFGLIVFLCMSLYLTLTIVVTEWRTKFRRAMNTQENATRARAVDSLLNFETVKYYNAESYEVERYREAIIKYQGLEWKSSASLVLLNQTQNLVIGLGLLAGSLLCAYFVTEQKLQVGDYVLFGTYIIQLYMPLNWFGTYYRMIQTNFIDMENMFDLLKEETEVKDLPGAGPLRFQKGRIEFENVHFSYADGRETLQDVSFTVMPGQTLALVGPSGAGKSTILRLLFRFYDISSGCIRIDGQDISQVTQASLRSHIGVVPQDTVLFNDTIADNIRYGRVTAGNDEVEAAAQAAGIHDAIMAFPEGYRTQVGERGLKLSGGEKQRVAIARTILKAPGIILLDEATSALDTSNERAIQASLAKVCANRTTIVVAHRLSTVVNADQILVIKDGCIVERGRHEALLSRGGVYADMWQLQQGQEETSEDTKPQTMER

[11] = AML differentiation inducers, ER-HoxA9 marrow cells – cell-based, GFP/MAC1 double positive, flow cytometry, validation set, primary screen (AID 588685;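 active means differentiation response of at least 50%, scaled between solvent and reference control, from cells with both markers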;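 further: compound exposure lasts four days before antibody staining and flow analysis; 0% = DMSO wells and 100% = 5 µM fulvestrant positive control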); conditions: hits give high values, normalized: vehicle 0, fulvestrant 100

Compound	GFP response, % of DMSO [1]	inhibition [2]	superoxide response (% of plate) [3]	aptamer binding inhibition [4]	response [5]	inhibition [6]	response [7]	binding (% of control) [8]	efflux inhibition (fraction of control) [9]	inhibition [10]	differentiation response [11]
CN(C)CCN(Cc1ccccc1)c1ccccn1	103%	-6.15%	95.6%	1%	1.51%	49.6%	-5.5%	103%	0.48 (active)	113% (active)	-1.64%
c1ccc2c(c1)CCOC2CNCCCN1CCCCC1 (stereo unspecified)	98.5%	14.2%	110%	-3%	0.72%	-5.37%	-6.48%	105%	0.01	-2%	-3.28%
CC(=O)Nc1ccc(S(=O)(=O)c2ccc(N)cc2)cc1	105%	17.1%	110%	0%	-3.74%	-5.82%	-1.44%	101%	0.05	8%	9.01%
C[n+]1ccccc1/C=N/O	98%	15.2% and -21.2%	102% and 95%	2% and 0%	5.73% and -2.86%	-7.09% and 7.17%	-0.64% and -1.12%	104% and 95.1%	-0.2 and -0.47	9% and 0%	0.82% and 2.74%
Nc1[nH]c(=O)ncc1F	78.5%	10%	67.3%	0%	–	27%	-5.4%	108%	0.33	1%	7.87%
O=C(O)CCNC(=O)c1ccccc1	104%	-4.21%	94.8%	3%	3.62%	47.5%	-1.09%	98.7%	0.52 (active)	112% (active)	26.2%
CC(=O)[C@@]1(O)CC[C@H]2[C@@H]3C[C@H](C)C4=CC(=O)CC[C@]4(C)[C@H]3CC[C@@]21C	93.3%	11.3%	97%	4%	4.79%	-6.18%	1.54%	102%	-0.46	13%	-9.01%
O=C(/C=C/c1ccccc1)c1ccccc1	99.7%	2.58%	92.2%	4%	5.66%	-4.66%	-0.45%	107%	-0.31	14%	9.83%
CCOc1cc(C=O)ccc1OCCSc1ccc(C)cc1	94.9%	9.13%	108%	4%	5.33%	-9.69%	5.17%	98.9%	0.08	5%	-16.8%
CN/C(=C/[N+](=O)[O-])NCCSCc1ccc(CN(C)C)o1	99.3%	-0.33%	89.5%	-20%	2.38%	-0.41%	-2.01%	104%	-0.42	14%	-3.28%
O=C(O)Cc1ccc(-c2ccccc2)cc1	100%	2.3%	118%	3%	2.38%	22.4%	-1.1%	99.5%	-0.42	8%	-24.8%
CC(C)CC(=O)Nc1ccc2oc(-c3ccncc3)nc2c1	95.9%	10.3%	102%	5%	-11.1%	-5.82%	-0.11%	105%	-0.02	11%	-2.46%
C[C@]12CCC(=O)C=C1CC[C@@H]1[C@@H]2[C@@H](O)C[C@@]2(C)[C@H]1CC[C@]2(O)C(=O)COC(=O)CCC(=O)O	98.9% and 99.3%	-9.57%	98.2%	0%	–	-8.58%	10.6%	99.5%	-0.16	10%	-26%
CCOC(=O)C(Cc1cc(C(C)=O)ccc1OC(C)C)C(=O)OCC	90.8%	-1.3%	91%	4%	-7.47%	47%	-8.56%	99.8%	-0.09	10%	4.09%
Cn1c(=O)c(C(=O)NCCO)c(O)c2ccccc21	98.3%	15.9%	104%	6%	-29.6%	6.89%	2.23%	103%	0	1%	-5.97%
CC(=O)O[C@]1(C(C)=O)CC[C@H]2[C@@H]3C[C@H](C)C4=CC(=O)CC[C@]4(C)[C@H]3CC[C@@]21C	97.1%	-3.57%	–	-1%	3.07%	-9.79%	-0.42%	100%	0.08	20%	10%
O=c1cc(-c2ccccc2)oc2cc(OCc3ccccc3)cc(O)c12	98.9%	-16.8%	88.6%	0%	-12.6%	30.1%	-0.61%	100%	0.59 (active)	0%	5.73%
C[C@]12CCC(=O)C=C1[C@H](O)C[C@@H]1[C@@H]2[C@@H](O)C[C@@]2(C)[C@H]1CC[C@]2(O)C(=O)CO	98.9%	-10.5%	98.9%	2%	6.38%	-21.5%	1.8%	104%	-0.05	3%	5.67%
CCCCN(CCCC)CCCOC(=O)c1ccc(N)cc1	94.5%	0.64%	92.8%	0%	-0.26%	6.38%	-2.47%	104%	0.05	9%	1.64%
COc1cc(/C=C/C(=O)CC(=O)/C=C/c2ccc(O)c(OC)c2)ccc1O	98.7%	–	–	6%	-195%	14.9%	-4.77%	129%	0.24	-398%	18.8%
O=c1[nH]cc(F)c(=O)[nH]1	90%	-45%	100%	-3%	-17.5%	-8.2%	1.44%	104%	-0.06	9%	-5.73%
O=C1ON=C(c2ccc(Cl)cc2)/C1=C/c1ccc(O)cc1	95.4%	14.6%	93.4%	4%	33.5%	-8.88%	-1.63%	101%	-0.06	2%	-8.8%
C[C@]12CCC(=O)C=C1CC[C@@H]1[C@@H]2[C@@H](O)C[C@@]2(C)[C@H]1CC[C@]2(O)C(=O)CO	99.2%	10.9%	99.2%	-2%	–	29.5%	-1.08%	95.4%	–	3%	-18%
